# According to PubChem BioAssay (Tox21):
# Where “and” joins values, the source holds several entries; their conditions need not be identical. Equal values may be shown once. Inconclusive results are not listed. A call without a number means that no potency is given here. More than one record can exist for a structure, and the calls need not agree. Calls of active or inactive are those of the source. Unless noted, calls follow the shape of the dose curve; as a rule, active = well fitted curve in the direction sought with a large enough effect in the repeat runs; inconclusive = weak or mixed curves; inactive = no such curve, though single readings can be large; an effect the other way counts as inactive or inconclusive.
# Experiment: qHTS assay for small molecule disruptors of the mitochondrial membrane potential - cell viability (AID 720634; calls by dose curve;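 also: human HepG2 liver cancer cells; nearly all actives have a fitted effect of over 20% in size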)
# Conditions: HepG2 viability, ATP luminescence (CellTiter-Glo), 1 h; series mostly up to 83.2 µM; activity change, negative = cytotoxicity: at the top concentration
# Outline: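 ATP-based luminescent viability readout (CellTiter-Glo, 30 min, room temperature) in HepG2 cells multiplexed with the m-MPI membrane potential dye; compound exposure lasted 1 hr at 37 C.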
Structure (SMILES),Potency,"activity change, negative = cytotoxicity"
CC1=C(/C=C/C(C)=C/C=C/C(C)=C/CO)C(C)(C)CCC1,inactive,–
CCOC(=O)C1OC1c1ccccc1 (configuration not stated),inactive,–
ClC1=C(Cl)C(Cl)(Cl)C(Cl)=C1Cl,inactive,–
CCCCCC/C=C/CCCCCCCC(=O)O,inactive,–
O=Nc1ccc(O)cc1,inactive,–
CC(C)(N=C=O)c1cccc(C(C)(C)N=C=O)c1,inactive,–
CN(CCOc1ccc(CC2SC(=O)NC2=O)cc1)c1ccccn1 (configuration not stated),–,-6.9% (inactive)
NC(=O)NNc1ccccc1,inactive,–
Nc1c(S(=O)(=O)O)cc(Br)c2c1C(=O)c1ccccc1C2=O,–,-2.91% (inactive)
CCCCCCCCCCCCOCC1CO1 (configuration not stated),inactive,–

# Experiment: qHTS assay for small molecule disruptors of the mitochondrial membrane potential (AID 720635); also: potency is read from the fitted curve at half-maximal effect
# Conditions: HepG2 mitochondrial membrane potential, Mito-MPS dye ratio; series mostly up to 83.2 µM; ratio activity, negative = MMP loss: at the top concentration
# Outline: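 Mitochondrial membrane potential tracked with Mito-MPS dye, red aggregates (ex 540/em 590 nm) against green monomers (ex 490/em 535 nm). Compound treatment 1 hr at 37C, dye 30 min in HepG2.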
Structure (SMILES),"ratio activity, negative = MMP loss",Potency
CCc1ccccc1O,-15.4% (inactive),–
CN(C)c1cccc(O)c1,–,10.9 µM (active)
CCCCC(CC)COC(C)=O (configuration not stated),8.37% (inactive),–
OCC#CCO,–,inactive
Cc1cc(NS(=O)(=O)c2ccc(N)cc2)no1,23.6% (inactive),–
Oc1ccc2ccccc2c1N=Nc1ccccc1,–,3.06 µM (active) and 6.11 µM (active)
O=C1CCCCC1,–,inactive
CCCCCCC(C)(C)S,2.71% [at 95.3 µM] (inactive),–
CC(=O)[C@@]1(O)CC[C@H]2[C@@H]3CCC4=CC(=O)CC[C@]4(C)[C@H]3CC[C@@]21C,0.614% (inactive),–
CCCCCCCCCCC=CC1CC(=O)OC1=O (configuration not stated),–,68.9 µM (active)
O=S(=O)(Oc1ccc(Cl)cc1Cl)c1ccccc1,–,27.8 µM (active) and 61.1 µM (active)
NCCNCCNCCNCCN,-21.6% (inactive),–
Cc1ccc(C(=O)O)o1,–,inactive
CC(C)(C)C(=O)C1C(=O)c2ccccc2C1=O,–,10.8 µM (active) and 6.11 µM (active)
CCCCOCCOCCOC(=O)CCCCC(=O)OCCOCCOCCCC,8.36% (inactive),–
OC1CCCC1,10.9% (inactive),–
Oc1ccc2ccccc2c1,–,49.7 µM (active) and 30.6 µM (active)
ClC1=C(Cl)C(Cl)(Cl)C(Cl)=C1Cl,–,61.1 µM (active)
CCCCCC/C=C/CCCCCCCC(=O)O,11.6% (inactive),–
NC(=O)NNc1ccccc1,–,inactive
CCCCCCCCCCCCOCC1CO1 (configuration not stated),-8.82% [at 95.3 µM] (inactive),–

# Experiment: qHTS assay to test for compound auto fluorescence at 590 nm (red) in HepG2 cells (AID 720674)
# Conditions: HepG2 autofluorescence, red 540/590 nm, 1 h; series mostly up to 91.3 µM; fluorescence, relative to Rose Bengal: at the top concentration
# Outline: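 1 hr compound incubation on HepG2 cells, 37 C, 5% CO2; plate read ex 540 nm / em 590 nm; intensities reported as Rose Bengal sodium equivalents.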
row,Structure (SMILES),outcome
1,CCc1ccccc1O,inactive
2,C=C1CC[C@H](O)CC1=C/C=C1\CCC[C@]2(C)[C@@H]([C@H](C)/C=C/[C@H](C)C(C)C)CC[C@@H]12,inactive
3,O=[N+]([O-])c1cc(N(CCO)CCO)ccc1NCCO,inactive
4,CCCCCCCCCC(=O)O,inactive
5,OCC#CCO,inactive
6,Cc1cc(NS(=O)(=O)c2ccc(N)cc2)no1,inactive
7,CC1CC(OC(=O)c2ccccc2O)CC(C)(C)C1 (configuration not stated),inactive
8,Oc1ccc2ccccc2c1N=Nc1ccccc1,inactive
9,O=C1CCCCC1,inactive
10,O=C(O)c1ccc([N+](=O)[O-])cc1,inactive
11,CC(C)n1c(/C=C/[C@@H](O)C[C@@H](O)CC(=O)O)c(-c2ccc(F)cc2)c2ccccc21,inactive
12,CC1COc2ccccc2N1C(=O)C(Cl)Cl (configuration not stated),inactive
13,CC(=O)[C@@]1(O)CC[C@H]2[C@@H]3CCC4=CC(=O)CC[C@]4(C)[C@H]3CC[C@@]21C,inactive
14,CC(C)NCC(O)COc1cccc2ccccc12 (configuration not stated),inactive
15,O=S(=O)(Oc1ccc(Cl)cc1Cl)c1ccccc1,inactive
16,Cc1cc(O)cc(C)c1Cl,inactive
17,NCCNCCNCCNCCN,inactive
18,Cc1ccc(C(=O)O)o1,inactive
19,CCCCOCCOCCOC(=O)CCCCC(=O)OCCOCCOCCCC,inactive
20,OC1CCCC1,inactive
21,Oc1ccc2ccccc2c1,inactive
22,CC1=CC[C@H]2C[C@@H]1C2(C)C,inactive
23,CC1=C(/C=C/C(C)=C/C=C/C(C)=C/CO)C(C)(C)CCC1,inactive
24,CCOC(=O)C1OC1c1ccccc1 (configuration not stated),inactive
25,ClC1=C(Cl)C(Cl)(Cl)C(Cl)=C1Cl,inactive
26,O=Nc1ccc(O)cc1,inactive
27,CC(C)(N=C=O)c1cccc(C(C)(C)N=C=O)c1,inactive
28,NC(=O)NNc1ccccc1,inactive
29,Nc1c(S(=O)(=O)O)cc(Br)c2c1C(=O)c1ccccc1C2=O,inactive

# Experiment: qHTS assay to test for compound auto fluorescence at 535 nm (green) in HepG2 cells (AID 720675)
# Conditions: green autofluorescence 485/535 nm, 1 h; series mostly up to 91.3 µM; fluorescence, % of fluorescein control: at the top concentration
row,Structure (SMILES),outcome
1,CCc1ccccc1O,inactive
2,CN(C)c1cccc(O)c1,inactive
3,O=C1N=C(O)CN1/N=C/c1ccc(-c2ccc([N+](=O)[O-])cc2)o1,inactive
4,CS(=O)(=O)Nc1ccc([N+](=O)[O-])cc1Oc1ccccc1,inactive
5,OCC#CCO,inactive
6,Cc1cc(NS(=O)(=O)c2ccc(N)cc2)no1,inactive
7,Oc1ccc2ccccc2c1N=Nc1ccccc1,inactive
8,O=C(O)c1ccc([N+](=O)[O-])cc1,inactive
9,CC(C)n1c(/C=C/[C@@H](O)C[C@@H](O)CC(=O)O)c(-c2ccc(F)cc2)c2ccccc21,inactive
10,CC1COc2ccccc2N1C(=O)C(Cl)Cl (configuration not stated),inactive
11,CCCCCCC(C)(C)S,inactive
12,CC(=O)[C@@]1(O)CC[C@H]2[C@@H]3CCC4=CC(=O)CC[C@]4(C)[C@H]3CC[C@@]21C,inactive
13,CC(C)NCC(O)COc1cccc2ccccc12 (configuration not stated),inactive
14,CCCCCCCCCCC=CC1CC(=O)OC1=O (configuration not stated),inactive
15,NCCNCCNCCNCCN,inactive
16,Cc1ccc(C(=O)O)o1,inactive
17,CC(C)(C)C(=O)C1C(=O)c2ccccc2C1=O,inactive
18,CCCCOCCOCCOC(=O)CCCCC(=O)OCCOCCOCCCC,inactive
19,OC1CCCC1,inactive
20,CC1=CC[C@H]2C[C@@H]1C2(C)C,inactive
21,CCOC(=O)C1OC1c1ccccc1 (configuration not stated),inactive
22,CCCCCC/C=C/CCCCCCCC(=O)O,inactive
23,O=Nc1ccc(O)cc1,inactive
24,CN(CCOc1ccc(CC2SC(=O)NC2=O)cc1)c1ccccn1 (configuration not stated),inactive
25,NC(=O)NNc1ccccc1,inactive
26,Nc1c(S(=O)(=O)O)cc(Br)c2c1C(=O)c1ccccc1C2=O,inactive
27,CCCCCCCCCCCCOCC1CO1 (configuration not stated),inactive
